# Nrf2 activator – activates Nrf2 signaling | Potency, µM (doses to about 46.1 µM), for inactives: at the highest dose activation, most hits filed as activators | AID 624171 | AREc32 ARE-luciferase reporter (MCF7-derived line), luminescence, 24 h | 0.31% of 410,000 active; note: % of control where 0% means no effect; nearly all actives have a fitted effect of over 65% in size
#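 ARE activation measured as luciferase luminescence (Steady-Glo, 30 min RT) in AREc32_Fluc cells after 24 hr compound exposure at 37 deg C, 5% CO2; cells seeded overnight at 1000/well in OPTI-MEM, 5% FBS.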
# A549 tox-1 – kills or reduces viability of A549 cells in Nrf2 counter-screen. A549 ARE-Fluc cells, CellTiter-Fluor viability, 18-24 h. Potency, µM (series often up to 46 µM), for inactives: top-dose activity change, negative = cytotoxicity, actives largely listed as inhibitors. 0.16% of 390,000 active. AID 504648; note: % is set by controls: 0 for no effect and ±100 for the full control effect
#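 Cytotoxicity counterscreen: CellTiter-Fluor fluorescence was measured in A549 ARE_Fluc cells after 18-24 h of compound exposure in a concentration series. The subsequent BugLite luminescent read reports ARE-luciferase activity.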
# Nrf2 block – Nrf2 pathway inhibition. A549 ARE-Fluc reporter, luciferase luminescence, 18-24 h. Potency, µM (top dose mostly 46 µM), inactives show top-dose activity change, negative = inhibition, hits mostly inhibitors. AID 504444. 2.1% of 360,000 active; note: % is set by controls: 0 for no effect and ±100 for the full control effect; nearly all actives have a fitted effect of over 60% in size
#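 Cells were seeded and rested 2 h, then exposed to compounds for 18-24 h. CellTiter-Fluor was read first as a viability measure. BugLite was added 15 min before the final luminescent read of ARE-luciferase activity in A549 cells.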
# S2 tox – reduces viability in counter-screen for ATXN expression inhibitors; S2 cells (HEK-293 line with an ATXN2-luciferase reporter) viability, CellTiter-Fluor protease fluorescence, 24 h; Potency, µM (top dose mostly 56.7 µM), most hits filed as cytotoxic; 0.49% of 400,000 active; note: nearly all actives have a fitted effect of over 40% in size
# ATXN2 expr inh – reduces ATXN2 reporter expression in HEK-293 cells; HEK-293 ATXN2-luciferase reporter, luminescence, 24 h; AID 1745845; Potency, µM (series often up to 57 µM), inactives show at the top dose activity change, negative = inhibition, actives largely listed as inhibitors; 0.72% of 360,000 active; note: % is set by controls: 0 for no effect and ±100 for the full control effect; nearly all actives have a fitted effect of over 55% in size
#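 qHTS (up to 57 uM final) was run with 24 h compound exposure of reporter cells at 37 °C. Each well was multiplexed: SteadyGlo luminescence measured ATXN2-luciferase expression after a fluorogenic Gly-Phe-AFC viability readout (25 uM final).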
# FLuc enzyme inh – counter-screen for Nrf2 inhibitors: firefly luciferase enzyme inhibition | shares compounds with Nrf2 block | Potency, µM (series often up to 57.5 µM), inactives show top-dose activity change, negative = inhibition, hits mostly inhibitors | purified firefly luciferase, luminescence inhibition | AID 720522 | 4% of 1,400 active; note: % is set by controls: 0 for no effect and ±100 for the full control effect; nearly all actives have a fitted effect of over 65% in size
# Target sequence (P08659 whole entry, looked up): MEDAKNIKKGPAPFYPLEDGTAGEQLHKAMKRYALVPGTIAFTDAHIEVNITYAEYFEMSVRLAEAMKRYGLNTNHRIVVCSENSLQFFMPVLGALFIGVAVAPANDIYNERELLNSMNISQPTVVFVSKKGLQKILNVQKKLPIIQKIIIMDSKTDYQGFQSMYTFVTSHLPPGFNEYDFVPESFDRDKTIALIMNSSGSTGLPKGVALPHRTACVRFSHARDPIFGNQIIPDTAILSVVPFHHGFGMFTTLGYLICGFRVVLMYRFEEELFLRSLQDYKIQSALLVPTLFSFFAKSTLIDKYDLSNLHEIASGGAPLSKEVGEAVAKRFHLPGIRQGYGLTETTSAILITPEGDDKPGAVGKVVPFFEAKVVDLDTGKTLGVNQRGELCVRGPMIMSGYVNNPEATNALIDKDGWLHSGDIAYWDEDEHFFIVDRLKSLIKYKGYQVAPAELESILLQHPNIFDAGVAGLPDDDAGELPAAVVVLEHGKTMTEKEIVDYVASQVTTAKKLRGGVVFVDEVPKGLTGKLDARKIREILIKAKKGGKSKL
# A549 tox-2 – toxic to A549 ARE-Fluc cells in Nrf2 counterscreen; shares compounds with Nrf2 block; A549 ARE-Fluc cells, cytotoxicity counterscreen; Potency, µM (titrated, usually from 46.1 µM), for the others: at the highest dose activity change, negative = cytotoxicity, usual class: inhibitors; 2% of 1,400 active;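 note: cells exposed to compounds for 18 to 24 hours; % is set by controls: 0 for no effect and ±100 for the full control effect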
# ARE-Fluc inh – reduces Nrf2 ARE reporter signal in A549 cells. shares compounds with Nrf2 block. A549 ARE-firefly luciferase reporter, luminescence. Potency, µM (highest dose often 46.1 µM), without a hit: at the top dose activity change, negative = inhibition, usual class: inhibitors. 74% of 1,400 active. AID 720524; note: % is set by controls: 0 for no effect and ±100 for the full control effect; nearly all actives have a fitted effect of over 65% in size
# Numbers without * were called inactive; i = inactive; u = inconclusive; x = no result given; ! = not active in a repeat; [ ] = dose if it differs, or a comment. Most compounds without a hit are left out; they make up all but 2.9% or so of the library. Calls come from the whole dose curve; as a rule, active = well fitted curve in the direction sought with a large enough effect; inconclusive = small, poorly fitted or top-dose-only effect, or another doubt; inactive = no such curve, though single readings can be large; an effect the other way counts as inactive or inconclusive. Potency is the fitted concentration of half-maximal effect.
SMILES,Nrf2 activator,A549 tox-1,Nrf2 block,S2 tox,ATXN2 expr inh,FLuc enzyme inh,A549 tox-2,ARE-Fluc inh
Cc1cc(-n2c(C)cc(C(=O)CSc3ncnc4ccccc34)c2C)no1,6.0%,u,4.61µM*,i,-2.0%,u,-1.5%,16.4µM*
CCc1ccc(-n2nc3ccc(NC(=O)COc4ccc(OC)cc4)cc3n2)cc1,3.5%,-5.6%,1.64µM*,x,x,-18.3%,7.4%,-1.0%
CCC(C)C(NC(=O)OC(C)(C)C)C(=O)NC1COC2CC(n3cc(C)c(=O)[nH]c3=O)OC12 (stereo unspecified),x,-10.8%,19.3%,x,x,x,x,x
COc1cccc(C(=O)C(C#N)=C(SC)SC)c1,9.9%,-12.0%,u,x,x,x,x,x
Cc1ccc2c(=O)c(C(=O)c3ccc(F)cc3)cn(CC(=O)NCc3ccccc3)c2n1,0.4%,-3.6%,29.0%,i,4.4%,x,x,x
Cn1cc(CN2CCCC(C(=O)Nc3cccc(-n4cccn4)c3)C2)cn1 (stereo unspecified),-0.6%,0.3%,13.5%,i,3.9%,x,x,x
CCCCCn1ccc(=N)cc1,-0.4%,u,0.92µM*,i,-25.0%,3.6%,-11.6%,1.64µM*
COc1ccccc1NS(=O)(=O)c1cccc(C(=O)NC2CCN(Cc3ccccc3)CC2)c1,2.3%,u,2.31µM*,u,u,-0.8%,-19.5%,u
CCC(C)C(NC(=O)CCC(=O)OCC(=O)[C@@]1(O)CCC2[C@@H]3CCC4=CC(=O)C=C[C@]4(C)C3[C@@H](O)C[C@@]21C)C(=O)O (stereo partly specified),-0.1%,3.6%,0.184µM*,i,x,3.2%,-4.0%,0.206µM*
O=C(Nc1nc2ccccc2[nH]1)c1ccc(F)cc1,2.1%,4.1%,u,i,u,x,x,x
CCC(C)NC(=O)Cn1ncc2c([nH]c3ccc(C)cc32)c1=O (stereo unspecified),-0.1%,9.3%,x,i,8.0%,x,x,x
CCc1ccccc1NC(=O)N1CC(C)Sc2ccccc21 (stereo unspecified),-1.0%,-20.6%,-2.9%,x,x,x,x,x
Cc1ccnc2c1ccc1cccnc12,17.9%,u,u,u,u,-17.1%,u,x
CCCCCCCCCn1ccc(=N)cc1,4.1%,u,3.26µM*,i,2.12µM*,2.9%,-23.7%,8.2µM*
O=C(c1cc(C2CC2)nc2ccccc12)N1N=C(C(F)F)CC1(O)C(F)F (stereo unspecified),-0.3%,-5.3%,-12.6%,i,-9.7%,x,x,x
COc1cccc(-c2csc(N3CCN(C(=O)Nc4ccccc4Cl)CC3)n2)c1,-0.9%,6.0%,6.5%,i,x,x,x,x
COc1cc(=O)n2c(c1C(=O)N(C)Cc1cscn1)CCN(C(=O)c1ccc(C)cc1C)CC2,x,x,x,i,x,x,x,x
CC(N)c1csc(Nc2ccc(S(C)(=O)=O)cc2)n1 (stereo unspecified),-0.4%,x,x,i,12.9%,x,x,x
COC[C@@H]1CCCN1c1ccc2c(c1)O[C@@H](COCc1ccccc1)CN([C@@H](C)c1ccccc1)S2(=O)=O,0.2%,x,x,i,-7.1%,x,x,x
Cn1c(=O)c2cc(S(=O)(=O)Nc3cc(C(=O)O)cc(C(=O)O)c3)ccc2n(C)c1=O,-0.2%,4.9%,4.7%,i,x,x,x,x
OCC1OC(n2cnc3c(NCc4ccco4)ncnc32)C(O)C1O (stereo unspecified),u,u,7.31µM*!,u,u,2.5%,-20.7%,4.11µM*
CC(CCCC(C)(C)O)NC(=O)c1cc(COc2ccc3ncccc3c2)on1 (stereo unspecified),2.7%,u,5.17µM*,u,-35.9%,-10.7%,-4.4%,6.51µM*
O=C1N[C@@H](Cc2ccccc2)COC(=O)[C@H](Cc2ccc(F)cc2)C/C=C\C[C@H]1CC(=O)N(CCO)Cc1ccccc1,1.1%,-25.4%,u,u,u,x,x,x
CCOc1ccc2c(c1)C(=NNC(=O)c1ccncc1)c1cc(OCC)ccc1-2,3.1%,-18.3%,5.8µM*,u,u,u,u,5.17µM*
CC1CC2(C)C(=CC1=O)CCC1C2C(O)CC2(C)C1CCC2(O)C(=O)CO (stereo unspecified),-0.5%,1.0%,0.116µM*,i,-5.2%,3.0%,-4.7%,0.184µM*
SMILES,Nrf2 activator,A549 tox-1,Nrf2 block,S2 tox,ATXN2 expr inh,FLuc enzyme inh,A549 tox-2,ARE-Fluc inh
CC(=O)N(C(C)=O)c1ncc2c([nH]c3ccccc32)c1C#N,-0.3%,-15.4%,8.2µM*,i,-10.1%,-18.1%,-10.6%,x
CCC(=O)Nc1nc(-c2ccc3c(c2)OCCO3)cs1,-0.1%,15.8%,u,i,49.3%,x,x,x
CCOc1ccc(S(=O)(=O)Nc2nc3ccccc3nc2Cl)cc1,2.3%,0.0%,u,i,x,x,x,x
CCN(CC)C(=O)c1oc2ccc(S(=O)(=O)N3CC(C)CC(C)C3)cc2c1C (stereo unspecified),0.1%,0.0%,8.2µM*,i,u,-0.4%,-6.1%,8.2µM*
COc1ccc(-c2nc(Cn3c(SCc4ccccc4F)nc4cccnc43)c(C)o2)cc1,-1.1%,-24.8%,u,x,x,x,x,x
N#Cc1cc(-c2ccccc2)[nH]c1-c1nccc2ccccc12,0.2%,-13.7%,9.2µM*,x,x,-12.4%,-3.7%,u
CC(=O)O[C@@H]1[C@@H](O)CN[C@@H]1Cc1ccccc1,x,u,0.231µM*,x,x,3.0%,u,0.326µM*
Cc1ccc(-c2nnc(SCC(=O)NC3CCCC3)nc2-c2ccc(C)cc2)cc1,1.0%,u,1.84µM*,i,5.6%,-3.2%,-9.3%,-13.5%
COc1ccc(NC(=O)COC(=O)c2cc(OC)c(OC)cc2NC(=O)c2ccco2)cc1OC,-1.0%,x,5.8µM*,i,-9.1%,-25.8%,-14.5%,-23.0%
CC(C)NS(=O)(=O)c1ccc(NC(=S)NC(=O)c2ccc(-c3ccccc3)cc2)cc1,-0.2%,-5.0%,2.06µM*,u,-27.4%,-1.5%,-9.1%,4.61µM*

# Screening results as filed in PubChem.
